Structures are written as SMILES. Results filed as inconclusive are left out. Values without a mark were called inactive. The source made the active and inactive calls. The call rests on the fitted dose curve; in most records, active means well fitted cell-killing curve with a large enough effect in the repeat runs; inconclusive means weak or mixed curves, or effect the other way; inactive means flat fitted curve, though single readings scatter.
On the % scale 0 is the no-effect control and ±100 the full control effect.

The nature of the test: cAMP Responsive Elements (CRE) small molecule antagonists, cell-based qHTS assay: qHTS cell viability counter screen (AID 2060913). Further: nearly all actives have a fitted effect of over 40% in size. To be noted: CRE-bla HEK293T viability, CellTiter-Glo luminescence, 5 h; series mostly up to 92.4 µM; viability change, negative = cytotoxic: at the top concentration. In a few lines: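 Viability of NKH477-stimulated (0.25 uM final) CRE-bla HEK293T cells is measured by CellTiter-Glo luminescence following 3 hrs compound exposure at 37 C.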
(qHTS replaces the single test concentration by a dilution series.)
Consider `OC1CCCc2ccccc21` (centres undefined), for which the “viability change, negative = cytotoxic” value was 4.14%. Same read-out and setting: in the case of `CC(C)(Cc1c[nH]c2ccccc12)NCC(O)COc1ccccc1C#N` (centres undefined) it was -5.67% [at 42.5 µM]. `Cc1cc(=O)[nH]c(C(C)C)n1`: the Potency entry was “inactive”. On to `COC(=O)C1=C(C)NC(C)=C(C(=O)O[C@@H]2CCCN(Cc3ccccc3)C2)[C@@H]1c1cccc([N+](=O)[O-])c1`, for which the “viability change, negative = cytotoxic” value was -3.91% [at 42.5 µM].

In the case of `NCCOCCO`, the Potency entry was “inactive”.

Turning to `O=C(O)c1cccc(C(=O)O)n1`, the “viability change, negative = cytotoxic” value was -1.01%.

Take `Cc1ccc(NC(=O)N(C)C)cc1NC(=O)N(C)C`: the “viability change, negative = cytotoxic” value is -12%.

Consider `O=C(O)CN(CCN(CC(=O)O)CC(=O)O)CC(=O)O`, for which the viability change, negative = cytotoxic is 3.3% [at 3.27 µM]. Take `OCCNCCO`: the Potency result was “inactive”. As to `NC(N)=NC(=O)Cc1c(Cl)cccc1Cl`, the “viability change, negative = cytotoxic” value is -3.3% [at 42.5 µM].

In the case of `Cc1ccc(C(=O)O)o1`, the Potency entry was “inactive”. On to `O=C(O)CNc1ccccc1`, for which the “viability change, negative = cytotoxic” value is 9.11%. As to `CCCN1C[C@H](CSC)C[C@@H]2c3cccc4[nH]cc(c34)C[C@H]21`, the “viability change, negative = cytotoxic” value was -1.86% [at 42.5 µM]. `CCCCN1C(=O)[C@@H]([C@H](O)C2CCCCC2)NC(=O)C12CCN(Cc1ccc(Oc3ccc(C(=O)O)cc3)cc1)CC2`: the “viability change, negative = cytotoxic” value is 5.34%. Regarding `CCCCCCCCCCCCCCC1CO1` (centres undefined), the “viability change, negative = cytotoxic” value is 2.45%. On to `CCCCC(CC)COCCC#N` (centres undefined), for which the “viability change, negative = cytotoxic” value is -3.29%. Regarding `O=S(=O)(O)c1ccc2cc(O)ccc2c1`, the Potency result was “inactive”. For `CC1CCCC1`, the “viability change, negative = cytotoxic” value was -3.26%. For the compound `CC1=C(/C=C/C(C)=C/C=C/C(C)=C/C(=O)O)C(C)(C)CCC1`, the Potency result is “inactive”.

Consider `O=C(/C=C/c1ccccc1)OCCc1ccccc1`, for which the “viability change, negative = cytotoxic” value is -7.13%. On to `CCC(C)(C)C1CCC(=O)CC1`, for which the “viability change, negative = cytotoxic” value was 1.73%. In the case of `C=CCN1CCc2nc(N)sc2CC1`, the “viability change, negative = cytotoxic” value was 5.45% [at 42.5 µM]. For the compound `CC(C)c1ccc2oc3nc(N)c(C(=O)O)cc3c(=O)c2c1`, the “viability change, negative = cytotoxic” value was -3.79% [at 42.5 µM]. On to `COc1cc(C(=O)OC(COCCC(C)C)CN2CCOCC2)cc(OC)c1OC` (centres undefined), for which the “viability change, negative = cytotoxic” value is -1.64% [at 42.5 µM].

The record behind these values is PubChem BioAssay (Tox21).
